# Measurements reported in the supplement of paper PMC10849652.
# Of roughly 7,900 targets only a part is listed; those with a hit were picked by preference. About 0.6% of all pairs of compound and target were hits. Unmarked numbers belong to inactive results.
# What was measured:
# Assay in all cases: log2 fold change, soluble protein after heating vs DMSO (PISA); higher = thermal stabilisation; K562 cells, 10 uM, 30 min; active = over 0.2 and 3.5 SD of the protein, either way, in both replicates (recomputed)
# [1] = compound: COC1=CC=C(C=C1)CN2C=CC3=C2C=C(C=C3)C(=O)NO
# In short: (§1)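 Thermal stability values are relative to control samples and come from duplicates. They are expressed as log2 fold changes. For measurement, K562 cells (2×10^6 cells/mL) received 10 μM compound for 30 min, and aliquots were heated for 3 min over 48°C-58°C, pooled, and extracted at 4°C in PBS with 0.5% NP-40. Soluble protein, the supernatant after 21,000xg for 90 min, was quantified by TMTpro 16plex LC-MS/MS with equalised channel sums.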
# [2] = compound: CON(C)C(=O)N1N=C(c2cc(F)ccc2F)S[C@@]1(CCCN)c1ccccc1 [filanesib]
# In short: as §1
# [3] = compound: CO[C@H]1C[C@@H]2CC[C@@H](C)[C@@](O)(O2)C(=O)C(=O)N2CCCC[C@H]2C(=O)O[C@H]([C@H](C)C[C@@H]2CC[C@H](n3cnnn3)[C@H](OC)C2)CC(=O)[C@H](C)/C=C(\C)[C@@H](O)[C@@H](OC)C(=O)[C@H](C)C[C@H](C)/C=C/C=C/C=C/1C [zotarolimus]
# In short: as §1
# [4] = compound: COc1cc(C(=O)O)ccc1NC(=O)[C@@H]1N[C@@H](CC(C)(C)C)[C@](C#N)(c2ccc(Cl)cc2F)[C@H]1c1cccc(Cl)c1F [idasanutlin]
# In short: as §1
# [5] = compound: COc1cc(Nc2ncc3c(n2)-c2ccc(Cl)cc2C(c2c(F)cccc2OC)=NC3)ccc1C(=O)O [alisertib]
# In short: as §1
# [6] = compound: COc1cc2nc(-c3cc(F)ccc3O)nc(N[C@@H]3CNC[C@H]3C(C)(C)O)c2cc1OC
# In short: as §1
# [7] = compound: COc1cc2ncnc(Nc3ccc(F)c(Cl)c3)c2cc1OCCCN1CCOCC1 [gefitinib]
# In short: as §1
# [8] = compound: COc1cccc2cc(-c3nc([C@H]4CC[C@H](C(=O)O)CC4)n4ncnc(N)c34)[nH]c12
# In short: as §1
# [9] = compound: CS(=O)(=O)CCNCc1ccc(-c2ccc3ncnc(Nc4ccc(OCc5cccc(F)c5)c(Cl)c4)c3c2)o1 [lapatinib]
# In short: as §1
# [10] = compound: CS(=O)(=O)N1CCN(Cc2cc3nc(-c4cccc5[nH]ncc45)nc(N4CCOCC4)c3s2)CC1 [pictilisib]
# In short: as §1
# [11] = compound: CS(=O)(=O)c1ccc(-c2cnc(N)c(C(=O)Nc3ccccc3)n2)cc1
# In short: as §1
# [12] = compound: C[C@@H](Oc1cc(-c2cnn(C3CCNCC3)c2)cnc1N)c1c(Cl)ccc(F)c1Cl [crizotinib]
# In short: as §1
# [13] = compound: C[C@@H]1COCCN1C2=NC(=NC(=C2)C3(CC3)S(=O)(=O)C)C4=C5C=CNC5=CC=C4
# In short: as §1
# [14] = compound: C[C@H](C1=CC=C(C=C1)C(=O)NC2=C3C=CNC3=NC=C2)N
# In short: as §1
# [15] = compound: C[C@H](Nc1ncnc2nc[nH]c12)c1cc2cccc(Cl)c2c(=O)n1-c1ccccc1 [duvelisib]
# In short: as §1
# [16] = compound: Cc1cc(Nc2cc(CN3CCOCC3)c3nc(C)c(Cc4ccc(Cl)cc4F)n3n2)n[nH]1 [gandotinib]
# In short: as §1
# [17] = compound: Cc1cc(Nc2cc(N3CCN(C)CC3)nc(Sc3ccc(NC(=O)C4CC4)cc3)n2)n[nH]1 [tozasertib]
# In short: as §1
# [18] = compound: Cc1cc(SCc2sc(-c3ccc(C(F)(F)F)cc3)nc2C)ccc1OCC(=O)O
# In short: as §1
# [19] = compound: Cc1ccc(-n2nc(C(C)(C)C)cc2NC(=O)Nc2ccc(OCCN3CCOCC3)c3ccccc23)cc1 [doramapimod]
# In short: as §1
# [20] = compound: Cc1ccc(C(=O)N(CCCN)[C@@H](c2nc3cc(Cl)ccc3c(=O)n2Cc2ccccc2)C(C)C)cc1 [ispinesib]
# In short: as §1
# UniProt Q9P2R7, sequence (Q9P2R7 whole entry, looked up): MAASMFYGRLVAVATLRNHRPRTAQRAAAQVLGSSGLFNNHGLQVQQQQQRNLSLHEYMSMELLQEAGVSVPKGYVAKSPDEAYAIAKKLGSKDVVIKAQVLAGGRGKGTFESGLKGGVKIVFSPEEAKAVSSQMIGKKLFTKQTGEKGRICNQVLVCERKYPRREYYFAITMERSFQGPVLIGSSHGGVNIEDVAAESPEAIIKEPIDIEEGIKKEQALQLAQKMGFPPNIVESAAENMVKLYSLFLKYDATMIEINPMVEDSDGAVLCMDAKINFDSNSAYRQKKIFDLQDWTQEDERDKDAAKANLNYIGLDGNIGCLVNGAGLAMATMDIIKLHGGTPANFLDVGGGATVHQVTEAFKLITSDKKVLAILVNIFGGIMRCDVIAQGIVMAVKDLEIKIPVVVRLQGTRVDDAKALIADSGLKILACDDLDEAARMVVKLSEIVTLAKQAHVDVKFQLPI
# UniProt Q01130, sequence (Q01130 whole entry, looked up): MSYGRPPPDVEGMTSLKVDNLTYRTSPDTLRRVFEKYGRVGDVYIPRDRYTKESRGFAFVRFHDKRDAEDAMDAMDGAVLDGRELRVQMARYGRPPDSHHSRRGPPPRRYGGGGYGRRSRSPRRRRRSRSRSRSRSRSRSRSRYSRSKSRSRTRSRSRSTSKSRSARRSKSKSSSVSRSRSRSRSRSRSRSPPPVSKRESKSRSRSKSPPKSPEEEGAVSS
# UniProt Q8N1F8, sequence (Q8N1F8 whole entry, looked up): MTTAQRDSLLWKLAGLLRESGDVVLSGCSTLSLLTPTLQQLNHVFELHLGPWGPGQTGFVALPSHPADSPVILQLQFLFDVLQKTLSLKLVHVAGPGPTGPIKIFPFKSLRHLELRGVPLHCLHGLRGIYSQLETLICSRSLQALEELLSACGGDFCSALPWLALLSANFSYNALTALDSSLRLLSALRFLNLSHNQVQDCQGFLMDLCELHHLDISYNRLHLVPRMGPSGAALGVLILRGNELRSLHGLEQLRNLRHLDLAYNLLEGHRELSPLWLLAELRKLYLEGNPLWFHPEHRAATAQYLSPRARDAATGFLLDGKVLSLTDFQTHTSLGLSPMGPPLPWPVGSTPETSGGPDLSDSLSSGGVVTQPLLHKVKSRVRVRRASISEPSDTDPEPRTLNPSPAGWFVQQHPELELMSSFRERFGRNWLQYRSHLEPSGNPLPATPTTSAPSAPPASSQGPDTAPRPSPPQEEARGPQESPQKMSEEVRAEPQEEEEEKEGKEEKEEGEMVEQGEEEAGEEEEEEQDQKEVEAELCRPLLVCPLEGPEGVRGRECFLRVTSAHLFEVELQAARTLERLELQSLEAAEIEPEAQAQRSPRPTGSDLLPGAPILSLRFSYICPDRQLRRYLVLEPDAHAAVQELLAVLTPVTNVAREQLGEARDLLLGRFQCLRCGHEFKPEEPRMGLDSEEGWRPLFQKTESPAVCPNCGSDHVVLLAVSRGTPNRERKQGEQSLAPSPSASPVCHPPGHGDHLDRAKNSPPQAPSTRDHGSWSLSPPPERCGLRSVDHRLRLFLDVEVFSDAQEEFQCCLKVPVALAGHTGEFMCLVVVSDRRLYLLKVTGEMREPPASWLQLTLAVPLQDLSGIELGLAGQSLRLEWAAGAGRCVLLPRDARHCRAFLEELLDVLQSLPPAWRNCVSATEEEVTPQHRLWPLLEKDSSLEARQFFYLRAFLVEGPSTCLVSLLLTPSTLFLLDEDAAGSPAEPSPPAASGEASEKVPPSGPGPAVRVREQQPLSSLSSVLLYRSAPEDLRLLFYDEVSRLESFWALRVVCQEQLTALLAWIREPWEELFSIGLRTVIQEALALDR
# UniProt Q08945, sequence (Q08945 whole entry, looked up): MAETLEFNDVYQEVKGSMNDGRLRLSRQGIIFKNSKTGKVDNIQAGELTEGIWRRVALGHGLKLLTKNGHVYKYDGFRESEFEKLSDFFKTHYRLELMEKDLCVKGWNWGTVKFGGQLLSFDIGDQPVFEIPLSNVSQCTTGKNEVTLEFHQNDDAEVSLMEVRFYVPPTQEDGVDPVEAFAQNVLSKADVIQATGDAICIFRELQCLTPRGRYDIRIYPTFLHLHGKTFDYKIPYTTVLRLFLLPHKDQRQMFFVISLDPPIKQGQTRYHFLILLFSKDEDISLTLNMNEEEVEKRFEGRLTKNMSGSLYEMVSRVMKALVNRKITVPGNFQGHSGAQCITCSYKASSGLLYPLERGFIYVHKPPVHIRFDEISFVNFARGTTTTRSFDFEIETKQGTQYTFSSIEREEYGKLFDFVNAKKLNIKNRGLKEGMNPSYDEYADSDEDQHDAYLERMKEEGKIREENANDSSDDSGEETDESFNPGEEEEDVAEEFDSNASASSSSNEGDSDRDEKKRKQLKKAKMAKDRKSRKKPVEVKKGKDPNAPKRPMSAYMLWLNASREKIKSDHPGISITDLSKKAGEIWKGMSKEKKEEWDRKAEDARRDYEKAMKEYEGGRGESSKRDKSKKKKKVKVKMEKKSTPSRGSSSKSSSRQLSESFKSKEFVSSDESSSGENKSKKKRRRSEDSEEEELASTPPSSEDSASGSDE
# UniProt Q15527, sequence (Q15527 whole entry, looked up): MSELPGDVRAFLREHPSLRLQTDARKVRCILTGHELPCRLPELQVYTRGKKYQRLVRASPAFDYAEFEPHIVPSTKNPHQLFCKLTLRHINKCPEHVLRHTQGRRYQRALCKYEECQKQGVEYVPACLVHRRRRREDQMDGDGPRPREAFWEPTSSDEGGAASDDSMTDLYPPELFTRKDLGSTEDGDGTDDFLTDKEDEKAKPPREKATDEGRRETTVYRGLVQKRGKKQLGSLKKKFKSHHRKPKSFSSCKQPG
# UniProt Q13043, sequence (Q13043 whole entry, looked up): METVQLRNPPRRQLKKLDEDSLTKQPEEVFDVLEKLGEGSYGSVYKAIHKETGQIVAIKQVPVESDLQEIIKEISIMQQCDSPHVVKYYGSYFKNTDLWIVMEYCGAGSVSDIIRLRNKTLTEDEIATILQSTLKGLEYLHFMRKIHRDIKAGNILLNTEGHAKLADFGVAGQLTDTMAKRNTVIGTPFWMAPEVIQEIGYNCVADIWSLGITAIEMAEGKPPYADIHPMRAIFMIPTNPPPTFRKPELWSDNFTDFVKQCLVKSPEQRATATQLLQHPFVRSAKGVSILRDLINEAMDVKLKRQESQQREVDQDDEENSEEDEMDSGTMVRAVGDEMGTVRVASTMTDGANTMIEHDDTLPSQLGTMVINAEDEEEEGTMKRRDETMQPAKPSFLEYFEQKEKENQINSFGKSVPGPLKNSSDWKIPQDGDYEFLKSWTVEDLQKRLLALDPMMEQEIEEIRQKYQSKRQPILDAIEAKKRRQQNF
# UniProt Q14849, sequence (Q14849 whole entry, looked up): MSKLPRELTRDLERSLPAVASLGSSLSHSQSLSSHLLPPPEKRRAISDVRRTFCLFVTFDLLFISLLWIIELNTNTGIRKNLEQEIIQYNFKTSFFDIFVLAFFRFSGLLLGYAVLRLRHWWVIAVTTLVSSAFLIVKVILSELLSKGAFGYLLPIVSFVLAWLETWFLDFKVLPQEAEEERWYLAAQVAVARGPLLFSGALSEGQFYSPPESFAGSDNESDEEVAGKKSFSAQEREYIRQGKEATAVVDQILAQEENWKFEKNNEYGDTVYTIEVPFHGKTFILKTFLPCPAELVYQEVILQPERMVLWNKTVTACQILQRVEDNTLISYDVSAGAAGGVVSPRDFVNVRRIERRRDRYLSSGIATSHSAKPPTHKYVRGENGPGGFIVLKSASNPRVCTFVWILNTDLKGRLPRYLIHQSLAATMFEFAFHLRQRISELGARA
# UniProt O94901, sequence (O94901 whole entry, looked up): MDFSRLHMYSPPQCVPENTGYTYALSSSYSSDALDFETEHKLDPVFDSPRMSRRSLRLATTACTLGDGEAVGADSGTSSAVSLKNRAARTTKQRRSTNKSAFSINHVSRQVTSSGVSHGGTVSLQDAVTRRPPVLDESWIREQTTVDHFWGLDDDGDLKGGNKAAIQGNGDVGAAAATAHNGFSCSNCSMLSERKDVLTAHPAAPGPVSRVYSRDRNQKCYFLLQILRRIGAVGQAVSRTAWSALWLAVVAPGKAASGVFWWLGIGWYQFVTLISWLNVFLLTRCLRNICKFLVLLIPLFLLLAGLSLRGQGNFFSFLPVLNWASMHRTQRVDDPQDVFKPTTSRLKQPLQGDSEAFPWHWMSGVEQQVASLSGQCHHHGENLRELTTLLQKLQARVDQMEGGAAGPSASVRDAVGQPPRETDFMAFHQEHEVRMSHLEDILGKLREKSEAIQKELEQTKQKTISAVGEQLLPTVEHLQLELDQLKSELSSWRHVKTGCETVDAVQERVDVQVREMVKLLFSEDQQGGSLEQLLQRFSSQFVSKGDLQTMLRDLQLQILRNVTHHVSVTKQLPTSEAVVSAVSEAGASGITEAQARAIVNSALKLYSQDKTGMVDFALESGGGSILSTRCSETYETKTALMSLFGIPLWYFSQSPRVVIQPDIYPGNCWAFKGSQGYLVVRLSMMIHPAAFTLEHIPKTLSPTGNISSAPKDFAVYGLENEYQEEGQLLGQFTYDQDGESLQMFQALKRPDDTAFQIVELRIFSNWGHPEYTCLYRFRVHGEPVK
# UniProt Q13247, sequence (Q13247 whole entry, looked up): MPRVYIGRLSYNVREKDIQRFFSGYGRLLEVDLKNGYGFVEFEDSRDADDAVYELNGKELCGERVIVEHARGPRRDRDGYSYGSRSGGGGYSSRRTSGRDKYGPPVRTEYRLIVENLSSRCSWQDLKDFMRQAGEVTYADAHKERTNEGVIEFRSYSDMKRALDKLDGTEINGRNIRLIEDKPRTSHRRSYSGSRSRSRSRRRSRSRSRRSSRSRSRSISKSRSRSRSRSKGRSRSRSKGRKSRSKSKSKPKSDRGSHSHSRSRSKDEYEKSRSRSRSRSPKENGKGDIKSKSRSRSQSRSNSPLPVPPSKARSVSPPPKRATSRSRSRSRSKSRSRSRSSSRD
# UniProt P51571, sequence (P51571 whole entry, looked up): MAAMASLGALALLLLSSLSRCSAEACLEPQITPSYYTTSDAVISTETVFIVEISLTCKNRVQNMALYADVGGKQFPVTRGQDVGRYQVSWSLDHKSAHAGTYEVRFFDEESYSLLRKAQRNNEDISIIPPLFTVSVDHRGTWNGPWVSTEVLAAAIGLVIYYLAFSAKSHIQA
Target,log2 fold change [1],log2 fold change [2],log2 fold change [3],log2 fold change [4],log2 fold change [5],log2 fold change [6],log2 fold change [7],log2 fold change [8],log2 fold change [9],log2 fold change [10],log2 fold change [11],log2 fold change [12],log2 fold change [13],log2 fold change [14],log2 fold change [15],log2 fold change [16],log2 fold change [17],log2 fold change [18],log2 fold change [19],log2 fold change [20]
SSR4 (UniProt P51571),-0.015,-0.052,0.036,-0.012,-0.004,0.08,-0.023,0.047,-0.05,0.106,-0.004,0.001,0.081,-0.054,0.06,-0.055,0.029,0.033,-0.019,-0.045
TARS2 (UniProt Q9BW92),-0.487 (active),-0.02,-0.006,-0.084,-0.021,0.044,-0.023,0.041,-0.022,0.004,0.022,0.024,0.094,-0.002,0.049,-0.173,0.057,0.009,0.015,-0.094
SRSF10 (UniProt O75494),-0.102,0.424,-0.157,0.388,-0.099,-0.169,-0.009,-0.056,0.101,-0.042,-0.176,0.153,-0.539,0.259,-0.139,0.183,0.095,0.036,0.222,-0.172
SUCLA2 (UniProt Q9P2R7),-0.004,-0.096,0.01,-0.074,0.104,0.093,0.022,0.018,-0.05,0.109,0.034,0.001,0.087,-0.011,0.04,-0.058,-0.043,0.012,0.003,-0.064
STAT3 (UniProt P40763),0.063,-0.031,0.086,-0.003,0.013,0.023,0,-0.039,0.004,0.051,0.059,-0.126,0.105,-0.063,0,-0.184,0.073,0.088,-0.009,-0.03
SPCS2 (UniProt Q15005),0.5 (active),-0.061,0.018,-0.039,0.008,0.092,0.03,-0.021,0.002,-0.006,0.032,0.001,0.02,-0.036,0.035,-0.007,-0.015,-0.013,0.047,0.085
SRSF2 (UniProt Q01130),-0.071,0.118,0,0.123,-0.076,-0.003,0.038,0.024,0.039,0.027,0.005,0.023,-0.107,0.006,0.013,0.092,-0.037,-0.006,-0.033,-0.036
SUN1 isoform 9 (UniProt O94901),-0.062,0.084,0.162,0.02,-0.059,-0.14,-0.053,0.122,0.052,-0.002,-0.03,-0.067,-0.005,0.006,-0.059,-0.052,-0.047,-0.017,0.089,-0.324 (active)
TGFBR1 isoform 2 (UniProt P36897),0.004,-0.001,-0.217,-0.007,-0.05,0.06,-0.029,-0.041,0.063,-0.073,0.254 (active),0.133,-0.031,0.024,-0.019,0.101,0.026,0.014,-0.005,-0.156
STK4 (UniProt Q13043),-0.031,-0.034,-0.025,0.01,-0.047,0.099,-0.007,0.015,-0.036,0.02,0.009,-0.01,0.032,0.036,0.068,0.043,-0.021,-0.004,-0.008,-0.03
SLC27A2 (UniProt O14975),0.089,-0.033,0.032,0.257,-0.034,0.046,0.156,-0.052,0.112,0.034,0.273 (active),0.046,-0.005,-0.031,0.094,0.094,0.166,0.108,0.027,-0.056
SRSF6 (UniProt Q13247),-0.209,0.218,-0.118,0.375,-0.105,-0.134,0.033,-0.032,0.163,-0.473,-0.021,-0.09,-0.195,0.03,-0.085,-0.043,-0.08,0.059,-0.047,–
SSRP1 (UniProt Q08945),0.118,0.023,0.036,-0.005,-0.037,-0.05,0.028,-0.014,0.008,-0.026,-0.024,-0.018,0.144,-0.088,0.029,-0.029,0.087,0.072,-0.027,0.048
STARD3 (UniProt Q14849),0,-0.147,-0.004,0.109,0.018,0.038,0.075,0.035,0.043,-0.047,0.017,-0.36 (active),0.194,-0.043,0.065,0.098,-0.06,-0.015,0.043,-0.559 (active)
STK11IP (UniProt Q8N1F8),-0.029,0.042,0.195,0.044,-0.131,-0.172,-0.072,-0.139,-0.088,0.117,-0.21,-0.869 (active),-0.078,-0.124,-0.089,-0.002,-0.042,0.021,0.006,–
SURF2 (UniProt Q15527),0.038,0.014,0.055,0.054,-0.133,0.023,0.028,-0.034,0.006,-0.07,-0.009,0.084,-0.02,-0.118,0.018,0,-0.01,0.04,-0.068,0.038
